# The list is not random: actives were taken first. Their share in the collection is about 3.3%.
# USP2a block = qHTS Assay for Inhibitors of Ubiquitin-specific Protease USP2a Using CHOP2 as the Reporter | USP2 core, Ub-CHOP2 coupled fluorogenic reporter, 485/531 | Potency, µM (top dose mostly 38.3 µM), without a hit: top-dose activity change, negative = inhibition, actives largely listed as inhibitors | 0.01% of 330,000 active | AID 463254, 2010;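 further: potency means the concentration at half of the fitted maximal effect; plate controls were DMSO wells for no effect and full inhibition by NEM control for full effect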
#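 Cell-free coupled assay: 10nM USP2 core preincubated 30min RT with compound in Tris-HCl pH 8.0/CaCl2/CHAPS buffer, then 25nM Ub-CHOP2 and 25nM reporter substrate; fluorescence (Ex 485/Em 531) read after 60min RT, normalized to NEM inhibition, concentration-response curves fitted.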
# PI5P4K alpha inh = qHTS for Inhibitors of phosphatidylinositol 5-phosphate 4-kinase (PI5P4K) | Phosphatidylinositol 5-phosphate 4-kinase type-2 alpha (Homo sapiens), P48426 | PI5P4Kalpha enzyme, ADP-Glo luminescence, 60 min; hits give low values | max response, % | 1.2% of 330,000 active; active means max response of -50% or lower; inconclusive means between -30% and -50%; inactive means -30% or higher; further: value at the top dose of about 77 µM
#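 Compounds were pin-transferred onto PI5P4Kalpha and substrate in HEPES pH 7.4 buffer with EGTA, CHAPS and 5% DMSO. ATP (5 microM final) started the reaction, which ran 60 minutes at room temperature before ADP-Glo detection.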
# WRN inhibitor = qHTS for Inhibitors of WRN Helicase | WRN helicase unwinding, fluorescent forked duplex, kinetic | AID 651768, 2012 | Potency, µM (highest dose often 114 µM), without a hit: at the highest dose activity change, negative = inhibition, actives largely listed as inhibitors | 0.46% of 360,000 active; further: potency means the concentration at half of the fitted maximal effect; nearly all actives have a fitted effect of over 55% in size
#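 Fluorescence dequenching readout, ex 525 nm/em 598 nm, kinetic mode: forked duplex DNA (100 nM final) with adjacent fluorophore and quencher unwound by WRN (20 nM final) with 2 mM ATP. Compound preincubation 15 min, room temperature.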
# USP1 inh = Inhibitors of USP1/UAF1: Primary Screen | Ubiquitin carboxyl-terminal hydrolase 1 (Homo sapiens), O94782 | recombinant USP1/UAF1, Ub-Rhodamine cleavage fluorescence | Potency, µM (top dose mostly 57.1 µM), for the others: at the top dose activity change, negative = inhibition, usual class: inhibitors | 0.23% of 390,000 active; further: potency means the concentration at half of the fitted maximal effect; nearly all actives have a fitted effect of over 60% in size
# Target sequence (O94782 whole entry, looked up): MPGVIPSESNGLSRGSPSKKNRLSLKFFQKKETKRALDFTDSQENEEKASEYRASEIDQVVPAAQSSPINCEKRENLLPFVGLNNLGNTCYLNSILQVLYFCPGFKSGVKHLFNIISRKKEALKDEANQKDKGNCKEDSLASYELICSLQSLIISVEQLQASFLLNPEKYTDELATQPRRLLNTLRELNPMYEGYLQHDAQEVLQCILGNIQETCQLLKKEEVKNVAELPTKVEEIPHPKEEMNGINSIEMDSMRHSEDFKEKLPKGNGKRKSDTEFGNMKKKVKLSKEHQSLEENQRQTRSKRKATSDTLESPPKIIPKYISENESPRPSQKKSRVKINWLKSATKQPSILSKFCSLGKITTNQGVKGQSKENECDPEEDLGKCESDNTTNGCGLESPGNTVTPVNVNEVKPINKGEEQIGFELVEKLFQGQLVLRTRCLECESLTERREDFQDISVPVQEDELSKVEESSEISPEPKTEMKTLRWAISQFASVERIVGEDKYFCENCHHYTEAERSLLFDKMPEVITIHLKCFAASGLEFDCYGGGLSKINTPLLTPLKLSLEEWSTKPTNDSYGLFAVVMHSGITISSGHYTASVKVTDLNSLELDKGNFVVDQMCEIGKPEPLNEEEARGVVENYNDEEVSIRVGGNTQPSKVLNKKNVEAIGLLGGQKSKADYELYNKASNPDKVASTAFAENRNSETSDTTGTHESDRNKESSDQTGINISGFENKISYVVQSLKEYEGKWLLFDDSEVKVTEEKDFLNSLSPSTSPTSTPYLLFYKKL
#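 High-throughput fluorogenic screen: 1nM USP1/UAF1 complex, Ub-Rho substrate 150nM final, 50mM HEPES pH 7.8 with 0.5mM EDTA, 0.1 mg/ml BSA, 1mM TCEP and 0.01% Tween-20.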
# PLK1 PBD inh = qHTS for Inhibitors of PLK1-PDB (polo-like kinase 1 - polo-box domain): Primary Screen; Serine/threonine-protein kinase PLK1 (Homo sapiens), P53350; Plk1 PBD binding of FITC phosphopeptide, fluorescence polarization; Potency, µM, without a hit: max response, negative = inhibition, hits mostly inhibitors; 2.8% of 360,000 active; further: potency means the concentration at half of the fitted maximal effect; series mostly up to about 57 µM; nearly all actives have a fitted effect of over 65% in size
# An asterisk follows results filed as active; ? = inconclusive; . = no result given; [ ] = another dose, or the depositor's remark. Unless noted, the call rests on the fitted dose curve; in most records, active means well fitted curve in the direction sought with a large enough effect; inconclusive means small, poorly fitted or top-dose-only effect, or another doubt; inactive means no such curve, though single readings can be large; an effect the other way counts as inactive or inconclusive. Unless noted, on the % scale 0 is the no-effect control and ±100 the full control effect.
SMILES,USP2a block,PI5P4K alpha inh,WRN inhibitor,USP1 inh,PLK1 PBD inh
O=C(Oc1nsnc1N1CCOCC1)N(c1ccccc1)c1ccccc1,1%,0,-1%,-25%,0%
N#C/C(=C\c1ccc(C(=O)O)cc1)c1nc2sc3c(c2c(=O)[nH]1)CCCC3,27%,-50*,?,?,?
CCOc1ccccc1-c1nn2c(Cc3ccccc3)nnc2s1,-1%,.,-12%,-5%,-7%
OC(CNCc1ccncc1)c1ccccc1 (stereo not given),1%,-3,3%,3%,27µM*
CCOc1cccc(NC(=O)/C(C#N)=C\c2cccnc2)c1,1%,1,-3%,-24%,19µM*
CC(=O)CSc1ncnc2scc(-c3ccc(F)cc3)c12,-16%,-5,5%,-20%,-3%
Cc1nn2c3c(cnc2c1-c1ccc(F)cc1)C(=O)CC(c1ccccc1)C3 (stereo not given),.,.,.,-26%,.
COc1ccc(NC(=O)NC(C)(C(F)(F)F)C(F)(F)F)cc1,2%,?,8%,-20%,3.4µM*
N#CCCn1cc(C=C(C#N)C#N)c(-c2ccc(-c3ccccc3)cc2)n1,-11%,0,-11%,-27%,-9%
Fc1ccc(/C=C2\CCCC3=C2Nc2ncnn2C3c2ccc(F)cc2)cc1 (stereo not given),-9%,-8,50µM*,-13%,24µM*
CCOc1ccccc1CNS(=O)(=O)c1ccc2[nH]c(=O)ccc2c1,.,.,.,-22%,.
Cc1ccc(/C=C/c2onc(C)c2S(=O)(=O)N2CCC(C(=O)Nc3cccc(C#N)c3)CC2)cc1,.,.,.,-7%,.
COc1cccc(C(=O)N2c3nc(-c4ccco4)nn3C3(CCCCC3)[C@@H]3CCCC[C@@H]32)c1,.,.,.,-4%,.
COc1ccc(S(=O)(=O)/N=C2\C=C(Nc3ccc(O)cc3)C(=O)c3ccccc32)cc1,-4%,-16,0%[11.6 µM],7.1µM*,-7%
COc1ccc(N2Cc3cccc(C(=O)NC(C)CCc4ccco4)c3C2=O)cc1 (stereo not given),-8%,-11,35µM*,-12%,?
Cc1ccc(C(=O)N/N=C/c2cccc(OC(=O)/C=C/c3ccco3)c2)cn1,11%,?,-5%[57.1 µM],7%,27µM*
Cc1cc(Cl)ccc1OC(C)C(=O)Nc1ccc(S(=O)(=O)Nc2cnc3ccccc3n2)cc1 (stereo not given),-7%,1,-14%,-13%,21µM*
CCN(C(=O)c1oc2ccc(S(=O)(=O)N3CCCCCC3)cc2c1C)c1ccccc1,.,.,.,-4%,.
CCOc1ccccc1CNS(=O)(=O)c1cc2c(cc1C)NC(=O)CO2,.,.,.,-14%,.
CN(C)S(=O)(=O)c1cccc(NC(=O)CSc2cccc3cccnc23)c1,2%,6,-19%,-7%,11µM*
CCCCc1cc(=O)oc2c(CN(C)C)c(O)ccc12,-1%,9,-7%,2%,-4%
S=c1[nH]nc(C2CCCCC2)n1/N=C/c1ccc(Cl)cc1,-8%,5,4%,-10%,30µM*
CC(NC(=O)Cn1cc(C(=O)C2CC2)c2ccccc21)c1ccccc1 (stereo not given),2%,-1,11%,-21%,30µM*
C/C(=N\NC(=O)c1cccs1)c1cccnc1,2%,-10,-6%,1%,21µM*
C[n+]1ccc(/C=C/c2c[nH]c3ccc(F)cc23)cc1,?,-3,-8%,28µM*,54%
SMILES,USP2a block,PI5P4K alpha inh,WRN inhibitor,USP1 inh,PLK1 PBD inh
COCCn1c(C)cc(O)c(C(c2ccccc2OC)N2CCN(c3ccccc3)CC2)c1=O (stereo not given),.,.,.,14%,.
S=c1nccc(-c2ccc(Cl)cc2)[nH]1,1%,-1,-10%,15%,1.5µM*
Cc1cccc(-c2noc(-c3cccnc3NCc3ccco3)n2)c1,.,.,.,-17%,.
CC(=O)N1c2ccc(S(=O)(=O)N3CCC(C(=O)NCc4ccc(C)cc4)CC3)cc2CC1C (stereo not given),4%,4,-5%,-11%,-9%
CN(C)/N=C/c1ccc(Sc2ccccc2[N+](=O)[O-])o1,-2%,-2,0%,-12%,6µM*
Cc1cccc(-c2c3c(=O)n(C)c(=O)n(C)c3cn2-c2cc(N)c(Cl)cc2Cl)c1,.,.,.,-15%,.
Cc1nn(CCCC(=O)NCc2ccccc2)c(=O)c2cc3sccc3n12,.,.,.,-9%,.
COc1ccc(S(=O)(=O)c2c(O)c3ccc(C(=O)Nc4cccc(F)c4)cc3[nH]c2=O)cc1,2%,-19,-8%,-12%,-11%
N/C(=N\OC(=O)c1ccc(F)cc1)c1nonc1N,2%,-17,-15%,-2%,-18%
Cc1ccc(NC(=O)Nc2sc(=S)n(C)c2C)cc1,0%,1,-16%,-26%,?
Cc1cccc(OCCn2c(=S)[nH]c3ccccc32)c1,-5%,-23,-14%,-12%,6µM*
CCC1CCCCN1Cc1c(O)ccc2c(=O)c(-c3ccccc3OC)coc12 (stereo not given),.,-8,2%,-18%,4%
CC(=O)c1cnc(-c2ccccn2)s1,5%,-20,0%,-3%,21µM*
Cc1ccc(C)c(N2CCN(C(=O)CCc3c(C)nn(-c4ccc(N5CCCC5)nn4)c3C)CC2)c1,.,.,.,-3%,.
CC1CCCC(NC(=O)CSc2ccc(F)cc2)C1C (stereo not given),1%,-6,-4%,-19%,-7%
CC(C)(C)CC(=O)OCC(=O)Nc1cc(C(C)(C)C)nn1-c1ccccc1,1%,.,-7%,-12%,24µM*
O=c1c(=O)n(-c2ccccc2)ccn1Cc1c(F)cccc1Cl,.,.,.,12%,.
CCOC(=O)c1cnc(-n2nc(C)cc2C)[nH]c1=O,3%,1,11%,-25%,-15%
C=CCSC1=C(C#N)C(c2ccccc2Cl)CC(=O)N1 (stereo not given),-1%,.,1%,-12%,?
CCOc1ccc(C(CC(=O)O)NS(=O)(=O)c2ccc(C)cc2)cc1OC (stereo not given),-4%,-16,0%,-21%,21µM*

# Screening data (PubChem)
